The record followed here is the supplement of paper PMC12350171.

Structures can show the parent of a compound that is named as a salt. A number with no mark means an inactive call.

Holding throughout (settings): 20 µM
In test [1] the test system is Salmonella enterica typhimurium. As to the kind of experiment: growth AUC normalised to DMSO control (fraction of control); higher = less growth inhibition, active = hit call of the paper. The gist of the method: (§1)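 Pathogens passaged twice anaerobically were inoculated at a starting OD578 of 0.01 into pre-reduced mGAM plates with drug at 20 μM and 1% DMSO, sealed with breathable membranes. Haemophilus parainfluenzae medium was supplemented with hemin and NAD. OD578 was read hourly for 24 h, with three biological replicates. Growth-curve AUC was computed by the trapezoidal rule up to the exponential-to-stationary transition and normalised to DMSO controls on the same plate.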

Another test relates to Shigella flexneri. The description is as above. The gist of the method: as §1
For another test, the system named is Vibrio cholerae. The description is as above. The essentials: as §1
In test [2] the test system is Yersinia pseudotuberculosis. Described as above. The gist of the method: as §1
The next test relates to P. vulgatus RND KO. Briefly: growth AUC normalised to DMSO control (median) (fraction of control); higher = less growth inhibition, active = hit call of the paper. The gist of the method: (§2)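 In 96-well plates of mGAM seeded at OD578 0.01, strains that had been passaged twice overnight without oxygen were exposed to approved-drug library compounds at 20 μM with 1% DMSO. Hourly OD578 readings were taken for 24 h in an anaerobic incubator. The trapezoidal-rule area under the curve, with curves truncated at entry into stationary phase, was expressed relative to same-plate vehicle wells as the median of three biological replicates.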

A further test deals with P. vulgatus WT. Described as above. The essentials: as §2
Test [3] concerns S. enterica typhimurium WT. Described as above. The essentials:
as §2

Test [4] deals with S. enterica typhimurium tolC KO. Described as above. The gist of the method:
as §2
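Throughout, for growth AUC normalised to DMSO control (median): active when median AUC fell below 0.1.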

For `CC(=O)c1ccc(S(=O)(=O)NC(=O)NC2CCCCC2)cc1` [Acetohexamide], the “growth AUC normalised to DMSO control” value in test [1] was 1; with Shigella flexneri, 0.998; with Vibrio cholerae, 0.984; in test [2] it was 0.989; in the test on P. vulgatus RND KO it was 0.949; in the test with P. vulgatus WT it was 1. For the same compound, the entries for the “growth AUC normalised to DMSO control” value in test [3] and in test [4] were 0.996 and 0.994, respectively.

Regarding `C[C@@H](O)[C@H]1C(=O)N2C(C(=O)O)=C(S[C@@H]3CN[C@H](C(=O)N(C)C)C3)[C@H](C)[C@H]12` [Meropenem], the “growth AUC normalised to DMSO control” value in test [1] was 0.00502 (active); in the test on Shigella flexneri, 0.0408 (active); in the test with Vibrio cholerae it was 0.844; in test [2], 0.0586 (active); in the test with P. vulgatus RND KO, 0.0122 (active); in the test on P. vulgatus WT, 0.0155 (active). The “growth AUC normalised to DMSO control” value was 0.00861 (active) in test [3] and 0.00577 (active) in test [4].

In the case of `CC(=O)Oc1ccccc1C(=O)O` [Acetylsalicylic acid], the “growth AUC normalised to DMSO control” value is 1.04 in test [1]; 1.04 in the test on Shigella flexneri; 1.09 in the test with Vibrio cholerae; 1.02 in test [2]; 1.01 in the test with P. vulgatus RND KO; 1.01 in the test on P. vulgatus WT. The “growth AUC normalised to DMSO control” value in test [3] and in test [4] was 1.01 throughout.

Turning to `CC(=O)N(O)CCCCCNC(=O)CCC(=O)N(O)CCCCCNC(=O)CCC(=O)N(O)CCCCCN` [Deferoxamine mesylate], the “growth AUC normalised to DMSO control” value in test [1] is 1.03; in the test with Shigella flexneri it was 1.03; in the test with Vibrio cholerae it was 1.03; in test [2] it was 1; in the test with P. vulgatus RND KO it was 1.04; in the test on P. vulgatus WT, 1.07. In addition, the “growth AUC normalised to DMSO control” value in test [3] was 0.998; in test [4], 1.

Regarding `CNCC[C@@H](Oc1ccccc1C)c1ccccc1` [Tomoxetine hydrochloride], the “growth AUC normalised to DMSO control” value in test [1] is 1.01; with Shigella flexneri, 1.02; in the test on Vibrio cholerae it was 1.01; in test [2] it was 1; in the test on P. vulgatus RND KO, 0.954; with P. vulgatus WT, 0.969. Also, the “growth AUC normalised to DMSO control” value in test [3] was 0.996; in test [4], 0.974.

`CC(N)(Cc1ccc(O)c(O)c1)C(=O)O` (stereo not drawn) [(L) Methyldopa]: the “growth AUC normalised to DMSO control” value in test [1] was 1.01; with Shigella flexneri it was 1.01; in the test on Vibrio cholerae it was 1.01; in test [2], 0.973; in the test with P. vulgatus RND KO, 1.03; in the test with P. vulgatus WT, 1.05. For the same compound, the “growth AUC normalised to DMSO control” value in test [3] and in test [4] was 1.01 each time.

Consider `COc1ccc(C2CNC(=O)C2)cc1OC1CCCC1` (stereo not drawn) [Rolipram], for which the “growth AUC normalised to DMSO control” value in test [1] is 0.976; with Shigella flexneri, 0.948; with Vibrio cholerae, 0.945; in test [2] it was 0.984; in the test on P. vulgatus RND KO it was 1.01; in the test on P. vulgatus WT it was 1.02. Also, the “growth AUC normalised to DMSO control” value in test [3] was 1.01; in test [4], 0.98.

Turning to `CN(C)CCCOc1nn(Cc2ccccc2)c2ccccc12` [Benzydamine hydrochloride], the “growth AUC normalised to DMSO control” value in test [1] was 1; in the test with Shigella flexneri it was 0.958; in the test with Vibrio cholerae it was 0.892; in test [2], 0.991; in the test with P. vulgatus RND KO, 0.993; in the test with P. vulgatus WT it was 1.01. Moreover, the “growth AUC normalised to DMSO control” value is 0.988 in test [3] and 0.959 in test [4].

As to `CC(=O)O[C@]1(C(C)=O)CC[C@H]2[C@@H]3C=C(Cl)C4=CC(=O)CC[C@]4(C)[C@H]3CC[C@@]21C` [Chlormadinone acetate], the “growth AUC normalised to DMSO control” value is 0.989 in test [1]; 0.993 with Shigella flexneri; 1 in the test on Vibrio cholerae; 1 in test [2]; 0.945 in the test with P. vulgatus RND KO; 0.977 with P. vulgatus WT. Besides, the “growth AUC normalised to DMSO control” value in test [3] was 0.998; in test [4] it was 0.981.

As for `CCN(CC)CCNc1ccc(CO)c2sc3ccccc3c(=O)c12` [Hycanthone], the “growth AUC normalised to DMSO control” value in test [1] is 0.936; in the test with Shigella flexneri, 0.984; with Vibrio cholerae, 0.879; in test [2] it was 0.991; in the test on P. vulgatus RND KO, 0.994; with P. vulgatus WT, 0.96. Further, the “growth AUC normalised to DMSO control” value in test [3] was 0.993; in test [4] it was 0.163.

As for `Cc1cc(C2CCCCC2)n(O)c(=O)c1` [Ciclopirox ethanolamine], the “growth AUC normalised to DMSO control” value was 1.01 in test [1]; 0.997 in the test with Shigella flexneri; 0.969 in the test on Vibrio cholerae; 0.995 in test [2]; 1.02 with P. vulgatus RND KO; 0.999 in the test with P. vulgatus WT. Besides, the “growth AUC normalised to DMSO control” value is 1.02 in test [3] and 0.952 in test [4].

In the case of `CC(C)NCC(O)c1ccc2ccccc2c1` (stereo not drawn) [Pronethalol hydrochloride], the “growth AUC normalised to DMSO control” value in test [1] was 0.991; with Shigella flexneri, 1; in the test on Vibrio cholerae, 0.999; in test [2], 0.982; with P. vulgatus RND KO, 1; with P. vulgatus WT, 1.01. The “growth AUC normalised to DMSO control” value in test [3] is 0.994; in test [4], 0.989.

As to `CC(=O)N[C@@H](CS)C(=O)O` [Acetylcysteine], the “growth AUC normalised to DMSO control” value in test [1] was 1.03; in the test on Shigella flexneri, 1.06; in the test with Vibrio cholerae, 1.05; in test [2] it was 1.04; with P. vulgatus RND KO, 1.07; in the test on P. vulgatus WT, 1.06. The “growth AUC normalised to DMSO control” value in test [3] was 1.01; in test [4], 0.991.

With `COC(=O)CCc1ccc(OCC(O)CNC(C)C)cc1` (stereo not drawn) [Esmolol hydrochloride], the “growth AUC normalised to DMSO control” value is 1.01 in test [1]; 1.06 in the test with Shigella flexneri; 1.06 in the test on Vibrio cholerae; 1 in test [2]; 1.05 in the test on P. vulgatus RND KO; 1.09 in the test on P. vulgatus WT. Also, the “growth AUC normalised to DMSO control” value in test [3] is 1; in test [4], 1.01.

Consider `CC(C)(C)C(=O)OCOC(=O)[C@@H]1N2C(=O)[C@@H](/N=C/N3CCCCCC3)[C@H]2SC1(C)C` [Pivmecillinam hydrochloride], for which the “growth AUC normalised to DMSO control” value in test [1] was 0.0179 (active); with Shigella flexneri, 0.0752 (active); in the test on Vibrio cholerae, 0.956; in test [2], 0.0551 (active); with P. vulgatus RND KO, 1.01; in the test with P. vulgatus WT, 1.03. The “growth AUC normalised to DMSO control” value in test [3] is 0.158; in test [4] it was 0.145.

On to `CN1CCCC(CC2c3ccccc3Sc3ccccc32)C1` (stereo not drawn) [Metixene hydrochloride], for which the “growth AUC normalised to DMSO control” value was 0.987 in test [1]; 1 in the test with Shigella flexneri; 0.944 in the test on Vibrio cholerae; 1 in test [2]; 0.774 in the test with P. vulgatus RND KO; 0.704 in the test on P. vulgatus WT. In addition, the figures for the “growth AUC normalised to DMSO control” value in test [3] and in test [4] were 1.01 and 0.923, respectively.
